Source: PubChem
Rows were chosen to be rich in hits. Some 2.3% of all compounds tested hit in one or more screens of this group.
M1 ag: human M1 muscarinic receptor agonists, primary screen, Fluo-8 calcium fluorescence, CHO-K1 cells, HTS. Muscarinic acetylcholine receptor M1 (Homo sapiens), P11229. CHO-K1 hM1, agonist mode; 0% DMSO, 100% acetylcholine EC100. hit rate 0.33% among 360,000. activation, % at 3 µM;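 active means activation above the run's mean compound activation plus 3 SD, cut at about 16% in these data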;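 further: peak over basal fluorescence ratio within a 140 s kinetic read after compound addition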
Target sequence (P11229 whole entry, looked up): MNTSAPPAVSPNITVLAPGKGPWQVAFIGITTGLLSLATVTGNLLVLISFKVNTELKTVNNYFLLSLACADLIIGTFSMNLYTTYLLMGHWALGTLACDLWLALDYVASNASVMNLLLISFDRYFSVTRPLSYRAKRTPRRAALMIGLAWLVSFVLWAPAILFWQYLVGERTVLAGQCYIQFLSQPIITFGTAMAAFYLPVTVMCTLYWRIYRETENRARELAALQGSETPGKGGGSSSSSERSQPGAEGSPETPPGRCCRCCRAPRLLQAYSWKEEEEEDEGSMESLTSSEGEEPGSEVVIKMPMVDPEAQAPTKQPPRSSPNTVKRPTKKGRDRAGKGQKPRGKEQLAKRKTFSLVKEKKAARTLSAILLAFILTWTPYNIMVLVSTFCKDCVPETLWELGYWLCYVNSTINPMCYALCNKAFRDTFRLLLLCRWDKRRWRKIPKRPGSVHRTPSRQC
CHRM1 PAM: human M1 muscarinic receptor positive allosteric modulators, primary screen, CHO-K1 cells, Fluo-8 calcium fluorescence, 1536-well | Muscarinic acetylcholine receptor M1 (Homo sapiens), P11229 | activation, % at 3 µM | hit rate 0.088% among 360,000 | CHO-K1 hM1, ACh EC20; 0% = ACh EC20, 100% = maximal ACh; in the data active means activation above about 19%, passing the limit was not always enough
M1 antag: human M1 muscarinic receptor antagonists, primary screen, CHO-K1 cells, Fluo-8 calcium fluorescence, 1536-well | hit rate 1.3% among 360,000 | inhibition, % at 3 µM | CHO-K1 hM1, ACh EC80 antagonist | Muscarinic acetylcholine receptor M1 (Homo sapiens), P11229;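 active means percent inhibition above its own plate's cutoff, namely the mean of that plate's compound wells plus 3 SD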;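 further: peak over basal fluorescence ratio during 140 s after agonist addition; 0% = ACh EC80 plus DMSO and 100% = DMSO alone without agonist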
CHO-K1 Ca antag: M1 antagonist counterscreen hit in parental CHO-K1 cells; ATP-induced calcium, Fluo-8 fluorescence; inhibition, % at 3 µM; hit rate 0.6% among 360,000;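 active means inhibition above a per-plate cutoff, the plate's mean sample inhibition plus 3 SD, cut at about 24% in these data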;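 further: 0% = DMSO plus EC80 ATP and 100% = DMSO alone without ATP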
M1 PAM parental: nonselective calcium activators in parental CHO-K1 cells, primary screen, counter-screen for M1 PAM project, cell-based, Fluo-8 calcium fluorescence, full deck, 1536-well. activation, % at 3 µM. AID 602247, 2012. ATP EC20; 0% at ATP EC20, 100% at ATP max. hit rate 0.02% among 360,000;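 active means activation above the run cutoff, the mean activation of all test compounds plus 3 SD, cut at about 40% in these data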;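 further: peak over basal fluorescence ratio in a 140 s read after ATP addition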
M1 ag parental: counter-screen for M1 agonists: effect in parental CHO-K1 cells. hit rate 0.48% among 360,000. activation, % at 3 µM. Fluo-8 calcium fluorescence; scaled to maximal ATP response, vehicle zero; in the data active means activation above about 15%;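 further: untransfected CHO-K1 host cells lacking M1 receptor as counterscreen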
* marks the source's active call; other numbers are inactive results.

What do the screens show for `CN(C)/C=N/c1nc2nccc(-c3ccc(F)cc3)n2n1`?
M1 ag: -11; CHRM1 PAM: 5; M1 antag: 3; CHO-K1 Ca antag: -11; M1 PAM parental: 12; M1 ag parental: 0

How did O=C1NC[C@H](CCCCN2CCN(Cc3ccccc3)C(=O)C2=O)N(CCC2CCCCC2)C1=O do in these assays?
CHO-K1 Ca antag: -9; M1 PAM parental: -15; M1 ag parental: 0

How did NC(=O)c1ccsc1NC(=O)COC(=O)c1ccc(Cl)cc1 do in these assays?
M1 ag: 0; CHRM1 PAM: -13; M1 antag: 11; CHO-K1 Ca antag: 14; M1 PAM parental: -4; M1 ag parental: 8

How did CC1(C(=O)NS(=O)(=O)c2cccc(F)c2)CCN1C(=O)CC1CCCC1 (stereo unspecified) do in these assays?
M1 ag: -3; CHRM1 PAM: 0; M1 antag: -6; CHO-K1 Ca antag: 0; M1 PAM parental: -3; M1 ag parental: 0

Results for CCC(=O)c1ccc(OCc2ccccc2)c(OC)c1 ?
M1 ag: -9; CHRM1 PAM: 5; M1 antag: -11; CHO-K1 Ca antag: -14; M1 PAM parental: 17; M1 ag parental: 0

What do the screens show for `COc1ccccc1C(=O)C1CCCN(Cc2cccc3nccnc23)C1` (stereo unspecified)?
M1 ag: -4; CHRM1 PAM: -19; M1 antag: 45*; CHO-K1 Ca antag: -10; M1 PAM parental: -10; M1 ag parental: 5

Results for Cc1cc(S(=O)(=O)NC2CCN(Cc3ccccc3)CC2)c(C)cc1Cl ?
M1 ag: -4; CHRM1 PAM: -24; M1 antag: 52*; CHO-K1 Ca antag: -13; M1 PAM parental: 17; M1 ag parental: 8

What do the screens show for `Cn1c(CCN2CCN(c3ccccn3)CC2)nc2cc(NC(=O)COc3ccc(Cl)cc3)ccc21`?
M1 ag: 1; CHRM1 PAM: -24; M1 antag: 95*; CHO-K1 Ca antag: 5; M1 PAM parental: 1; M1 ag parental: 14

How did CC1CCCCN1C(=O)COC(=O)c1cc(-c2cccs2)nn1-c1ccccc1 (stereo unspecified) do in these assays?
M1 ag: -7; CHRM1 PAM: -26; M1 antag: 45*; CHO-K1 Ca antag: -12; M1 PAM parental: 14; M1 ag parental: 1

How did CCOC(=O)Nc1ccc2c(c1)C(=NNC(=S)NC)c1ccccc1-2 do in these assays?
M1 ag: -6; CHRM1 PAM: -2; M1 antag: -3; CHO-K1 Ca antag: -8; M1 PAM parental: 14; M1 ag parental: 1

What do the screens show for `CN(C)CCOC1c2ccccc2CSc2ccccc21` (stereo unspecified)?
M1 ag: -8; CHRM1 PAM: -25; M1 antag: 99*; CHO-K1 Ca antag: 1; M1 PAM parental: 5; M1 ag parental: 0

How did O=C(C[n+]1cc(-c2ccc(Cl)cc2)n2c1CCC2)N1c2ccccc2Sc2ccccc21 do in these assays?
M1 ag: -8; CHRM1 PAM: -26; M1 antag: 97*; CHO-K1 Ca antag: 4; M1 PAM parental: -3; M1 ag parental: 0

How did Nc1ccc(NC(=O)c2ccccc2)c2c1C(=O)c1ccccc1C2=O do in these assays?
M1 ag: -4; CHRM1 PAM: -2; M1 antag: 9; CHO-K1 Ca antag: 26*; M1 PAM parental: -10; M1 ag parental: 0

How did CN(C)S(=O)(=O)c1ccc(NC(=O)c2cc(-c3cccs3)nc3ccccc23)cc1 do in these assays?
M1 ag: -1; CHRM1 PAM: -16; M1 antag: 42*; CHO-K1 Ca antag: 10; M1 PAM parental: -6; M1 ag parental: 6

How did O=C(Nc1ccccc1N1CCOCC1)c1ccc(S(=O)(=O)NCc2ccco2)cc1 do in these assays?
M1 ag: -4; CHRM1 PAM: 7; M1 antag: -11; CHO-K1 Ca antag: -22; M1 PAM parental: 26; M1 ag parental: 1

How did C=CCC[C@@H](Cc1ccc(F)cc1)C(=O)OC[C@H](Cc1c[nH]c2ccccc12)NC(=O)[C@@H](CC=C)CC(=O)NCCO do in these assays?
M1 ag: 1; CHRM1 PAM: 5; M1 antag: 1; CHO-K1 Ca antag: 8; M1 PAM parental: 2; M1 ag parental: 18*

Results for O=C1c2ccccc2C(O)N1Cc1ccc2c(c1)OCO2 (stereo unspecified) ?
M1 ag: 0; CHRM1 PAM: -11; M1 antag: 28*; CHO-K1 Ca antag: 15; M1 PAM parental: -9; M1 ag parental: 4

How did CCOC(=O)N1CCC(NCCNC(=O)c2ccc(Cl)cc2)CC1 do in these assays?
M1 ag: 22*; CHRM1 PAM: -2; M1 antag: 7; CHO-K1 Ca antag: -4; M1 PAM parental: 3; M1 ag parental: 1

Results for Nc1c(C(=O)c2ccccc2)sc2nsc(SCCN3CCCC3)c12 ?
M1 ag: 11; CHRM1 PAM: -26; M1 antag: 55*; CHO-K1 Ca antag: 10; M1 PAM parental: 8; M1 ag parental: 16*

What do the screens show for `O=C(c1cc(C2CC2)nn1-c1ccccc1)N1CCN(c2ccccn2)CC1`?
M1 ag: -8; CHRM1 PAM: -21; M1 antag: 30*; CHO-K1 Ca antag: 7; M1 PAM parental: 8; M1 ag parental: 1

What do the screens show for `CC(C)N1CCC(=O)NC1=O`?
M1 ag: -2; CHRM1 PAM: 8; M1 antag: -8; CHO-K1 Ca antag: -7; M1 PAM parental: 12; M1 ag parental: -1

Results for CC(C)(C)c1ccc(S(=O)(=O)NC(=O)C2(C)CCN2C(=O)c2cccc3ccccc23)cc1 (stereo unspecified) ?
M1 ag: 1; CHRM1 PAM: 2; M1 antag: -2; CHO-K1 Ca antag: 5; M1 PAM parental: 10; M1 ag parental: 3

Results for CN(C)CCOc1cccc(Cl)c1 ?
M1 ag: -8; CHRM1 PAM: 6; M1 antag: -5; CHO-K1 Ca antag: -5; M1 PAM parental: 26; M1 ag parental: 19*

What do the screens show for `CCCNC(=O)c1ccc(N2CCC3(CC2)CC(c2ccccc2)=NO3)c(NC(=O)c2ccccc2)c1`?
M1 ag: -8; CHRM1 PAM: -22; M1 antag: 32*; CHO-K1 Ca antag: -3; M1 PAM parental: 9; M1 ag parental: 2
